Test results reported in PubChem BioAssay.
The source made the active and inactive calls. Unless noted, the rule behind the calls is not given here.

What was measured:
[1] = compounds binding Alexa647 anti-His antibody – biochemical, small-molecule microarray, 635 nm fluorescence, artefact control for SMM control protein annotation, primary screen (AID 1128); conditions: higher = more signal;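 note: score merges feature fluorescence with signal-to-noise for each printed compound spot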
[2] = system: Human papillomavirus type 1a E7 protein (residues 1-88); assay: HPV1a E7 small-molecule binders, primary screen, biochemical, small-molecule microarray, residues 1-88, 635 nm (AID 1129); conditions: small-molecule microarray binding, fluorescence 635 nm; higher = more signal
[3] = biological target: Focal adhesion kinase 1 (Homo sapiens) (UniProt Q05397); assay: PTK2 protein binding on printed compound slides – biochemical, small-molecule microarray, 635/667 nm fluorescence, BSA, DTT, primary screen (AID 1130); conditions: 635 nm fluorescence, higher = more signal;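 note: composite of spot emission at 667 nm and signal to noise over triplicate slides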
[4] = system: Fibrinogen (Alexa647-labelled); assay: Alexa647-fibrinogen binding to printed small molecules – biochemical, small-molecule microarray, 635/667 nm fluorescence, artefact control for SMM control-protein annotation, profiling panel (AID 1131); conditions: fibrinogen-A647 binding fluorescence, higher = more signal;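 note: z-score merges 667 nm fluorescence with per-spot signal-to-noise over triplicate slides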
[5] = biological target: Follistatin (Homo sapiens) (UniProt P19883); assay: FST protein binding to printed compounds – biochemical, small-molecule microarray, 635/667 nm fluorescence, primary screen (AID 1132); conditions: 635 nm fluorescence, higher = more signal
[6] = biological target: Fibroblast growth factor 2 (Homo sapiens) (UniProt P09038); assay: basic fibroblast growth factor binding to printed compounds – biochemical, small-molecule microarray, 635/667 nm fluorescence, primary screen (AID 1133); conditions: FGF2, fluorescence 635/667, higher = more signal
[7] = JC-1 mitochondrial potential readout, lung cancer cells – cell-based, A549, JC-1 fluorescence, basal, 24 h, 100 nL, profiling panel (AID 1138); conditions: higher = more signal;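 note: A549 lung adenocarcinoma cells under basal conditions with no added stimulus; test concentration not given here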
Lefty1 = Lefty1 protein binding to printed compounds – biochemical, small-molecule microarray, 635/667 nm fluorescence, primary screen (AID 1139); conditions: fluorescence 635/667, higher = more signal
[8] = system: wheat germ agglutinin (Triticum aestivum), Alexa647-labelled; assay: Alexa647-WGA lectin binding to printed small molecules – biochemical, small-molecule microarray, 635/667 nm fluorescence, artefact control for SMM control-protein annotation, profiling panel (AID 1140); conditions: WGA-A647 binding, 635 nm fluorescence, higher = more signal;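 note: score merges 667 nm feature emission with signal to noise over triplicate slides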
[9] = biological target: Luciferin 4-monooxygenase (Photinus pyralis) (UniProt P08659); assay: inhibition of purified Photinus pyralis luciferase – biochemical, luminescence, purified enzyme, 2006 set, primary screen (AID 1141); conditions: purified firefly luciferase, SteadyGlo luminescence, 30 min; higher = more signal, called active from +8 up or from −8 down;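 note: cell-free assay with purified firefly luciferase at 100 ng per well in PBS; test concentration not given here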
[10] = system: Wnt5a (protein binding on small-molecule microarray); assay: small molecules binding Wnt5a protein – biophysical, small-molecule microarray, 635/667 nm fluorescence, primary screen (AID 1142); conditions: 635 nm fluorescence, higher = more signal;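 note: fluorescence read at 667 nm with signal to noise per printed feature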
[11] = ATP-based viability of Huh7 replicon cells – cell-based, CellTiter-Glo luminescence, basal, 48 h, cytotoxicity control for HCV replication inhibitor project, primary screen (AID 1143); conditions: higher = more signal, called active from +8 up or from −8 down;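 note: Huh7 hepatoma cells carrying a hepatitis C replication reporter with no stimulus; test concentration not given here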
[12] = Pseudomonas biofilm growth suppression – PAO1 strain, BacTiter-Glo luminescence, LB-PBS, primary screen (AID 1144); conditions: P. aeruginosa PAO1 biofilm, 12 h, higher = more signal
[13] = basal CRE-LacZ reporter activity in PC12 – cell-based, unstimulated, primary screen (AID 1145); conditions: no forskolin, luminescence, 4.5 h, higher = more signal, called active from +8 up or from −8 down
[14] = forskolin-driven CRE-LacZ activity in PC12 – cell-based, CRE-LacZ reporter, forskolin-stimulated, primary screen (AID 1146); conditions: luminescence, 4.5 h, higher = more signal, called active from +8 up or from −8 down;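 note: PC12 cells with 6xCRE LacZ reporter stimulated by forskolin 10 µM; beta-galactosidase reporter signal reflecting CREB driven transcription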
[15] = biological target: Streptavidin (Streptomyces avidinii) (UniProt P22629); assay: compounds binding control protein streptavidin – biophysical, small-molecule microarray, 635/667 nm fluorescence, artefact control for SMM compound annotation, primary screen (AID 1147); conditions: higher = more signal;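 note: signal reflects streptavidin binding to arrayed compounds as a control protein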
[16] = probe aInhba binding on compound microarray – biochemical, small-molecule microarray, 635/667 nm fluorescence, primary screen (AID 1148); conditions: higher = more signal;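 note: score merges 667nm spot fluorescence with signal-to-noise for antibody binding to printed compounds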
Torsin-1A (Homo sapiens) [17] = biological target: Torsin-1A (Homo sapiens) (UniProt O14656); assay: TOR1A wild-type binding on microarray – cell lysate, small-molecule microarray, lysate, 635/667 nm, primary screen (AID 1149); conditions: COS7 hTOR1A-WT lysate, 635 nm fluorescence, higher = more signal
Torsin-1A (Homo sapiens) [18] = biological target: Torsin-1A (Homo sapiens) (UniProt O14656); assay: torsin A mutant lysate binding on microarrays – cell lysate, small-molecule microarray, COS7 lysate, 635/667 nm fluorescence, primary screen (AID 1150); conditions: COS7 hTOR1A mutant lysate, 635 nm fluorescence, higher = more signal;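 note: score pools 667 nm emission and signal to noise measuring lysate protein binding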
[19] = system: Sonic hedgehog protein (Shh); assay: Sonic hedgehog microarray binding compounds – biochemical, small-molecule microarray, 635/667 nm fluorescence, primary screen (AID 1151); conditions: 635 nm fluorescence, higher = more signal;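 note: Shh protein binding to compounds spotted on small-molecule microarray slides; score combines spot fluorescence intensity with signal-to-noise across triplicate slides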

Torsin-1A (Homo sapiens), sequence (O14656 whole entry, looked up): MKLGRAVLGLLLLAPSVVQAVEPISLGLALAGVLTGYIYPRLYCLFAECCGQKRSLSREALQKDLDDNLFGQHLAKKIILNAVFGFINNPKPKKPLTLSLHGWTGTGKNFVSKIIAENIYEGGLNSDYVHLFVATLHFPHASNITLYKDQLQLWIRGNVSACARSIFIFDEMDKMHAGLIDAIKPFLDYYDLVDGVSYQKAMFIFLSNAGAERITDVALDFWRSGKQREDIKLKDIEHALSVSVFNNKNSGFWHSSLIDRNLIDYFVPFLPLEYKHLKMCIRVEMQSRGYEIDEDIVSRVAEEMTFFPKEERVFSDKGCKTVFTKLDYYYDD
Luciferin 4-monooxygenase (Photinus pyralis), sequence (P08659 whole entry, looked up): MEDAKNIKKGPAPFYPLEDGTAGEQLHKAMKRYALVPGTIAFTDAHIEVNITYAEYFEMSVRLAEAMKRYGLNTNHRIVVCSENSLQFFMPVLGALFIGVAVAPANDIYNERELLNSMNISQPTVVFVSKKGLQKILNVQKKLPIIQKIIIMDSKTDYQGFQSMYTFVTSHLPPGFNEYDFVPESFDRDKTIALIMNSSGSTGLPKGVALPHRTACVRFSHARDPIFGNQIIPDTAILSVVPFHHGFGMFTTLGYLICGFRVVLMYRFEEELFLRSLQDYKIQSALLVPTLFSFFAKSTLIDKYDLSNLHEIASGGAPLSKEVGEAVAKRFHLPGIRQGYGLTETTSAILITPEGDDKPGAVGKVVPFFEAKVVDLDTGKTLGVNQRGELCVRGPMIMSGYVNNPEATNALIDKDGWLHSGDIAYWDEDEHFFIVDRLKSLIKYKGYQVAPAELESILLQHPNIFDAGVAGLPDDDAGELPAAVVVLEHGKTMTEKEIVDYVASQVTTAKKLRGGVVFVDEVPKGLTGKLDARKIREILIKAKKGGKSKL
Fibroblast growth factor 2 (Homo sapiens), sequence (P09038 whole entry, looked up): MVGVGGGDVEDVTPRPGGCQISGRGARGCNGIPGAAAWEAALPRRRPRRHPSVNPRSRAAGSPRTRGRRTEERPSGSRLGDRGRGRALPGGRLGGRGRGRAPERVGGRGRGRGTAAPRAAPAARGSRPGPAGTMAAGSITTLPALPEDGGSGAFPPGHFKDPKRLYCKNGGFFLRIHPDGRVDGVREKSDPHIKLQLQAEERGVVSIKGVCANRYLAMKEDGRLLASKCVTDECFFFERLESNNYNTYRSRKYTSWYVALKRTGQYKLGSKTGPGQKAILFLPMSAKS
Follistatin (Homo sapiens), sequence (P19883 whole entry, looked up): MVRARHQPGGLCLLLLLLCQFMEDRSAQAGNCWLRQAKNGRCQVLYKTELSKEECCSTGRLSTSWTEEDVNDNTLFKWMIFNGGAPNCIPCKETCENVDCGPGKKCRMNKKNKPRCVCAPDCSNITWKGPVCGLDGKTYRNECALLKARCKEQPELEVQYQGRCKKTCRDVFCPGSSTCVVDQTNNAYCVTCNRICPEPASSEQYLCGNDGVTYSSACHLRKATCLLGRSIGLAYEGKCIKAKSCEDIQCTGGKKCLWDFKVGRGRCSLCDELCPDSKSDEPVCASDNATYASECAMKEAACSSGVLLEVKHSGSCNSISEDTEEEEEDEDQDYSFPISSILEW
Streptavidin (Streptomyces avidinii), sequence (P22629 whole entry, looked up): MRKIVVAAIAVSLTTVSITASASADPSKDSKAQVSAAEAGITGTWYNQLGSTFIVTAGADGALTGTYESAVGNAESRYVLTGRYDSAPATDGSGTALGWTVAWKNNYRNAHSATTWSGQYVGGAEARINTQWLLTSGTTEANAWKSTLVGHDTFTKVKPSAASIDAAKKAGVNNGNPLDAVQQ
Focal adhesion kinase 1 (Homo sapiens), sequence (Q05397 whole entry, looked up): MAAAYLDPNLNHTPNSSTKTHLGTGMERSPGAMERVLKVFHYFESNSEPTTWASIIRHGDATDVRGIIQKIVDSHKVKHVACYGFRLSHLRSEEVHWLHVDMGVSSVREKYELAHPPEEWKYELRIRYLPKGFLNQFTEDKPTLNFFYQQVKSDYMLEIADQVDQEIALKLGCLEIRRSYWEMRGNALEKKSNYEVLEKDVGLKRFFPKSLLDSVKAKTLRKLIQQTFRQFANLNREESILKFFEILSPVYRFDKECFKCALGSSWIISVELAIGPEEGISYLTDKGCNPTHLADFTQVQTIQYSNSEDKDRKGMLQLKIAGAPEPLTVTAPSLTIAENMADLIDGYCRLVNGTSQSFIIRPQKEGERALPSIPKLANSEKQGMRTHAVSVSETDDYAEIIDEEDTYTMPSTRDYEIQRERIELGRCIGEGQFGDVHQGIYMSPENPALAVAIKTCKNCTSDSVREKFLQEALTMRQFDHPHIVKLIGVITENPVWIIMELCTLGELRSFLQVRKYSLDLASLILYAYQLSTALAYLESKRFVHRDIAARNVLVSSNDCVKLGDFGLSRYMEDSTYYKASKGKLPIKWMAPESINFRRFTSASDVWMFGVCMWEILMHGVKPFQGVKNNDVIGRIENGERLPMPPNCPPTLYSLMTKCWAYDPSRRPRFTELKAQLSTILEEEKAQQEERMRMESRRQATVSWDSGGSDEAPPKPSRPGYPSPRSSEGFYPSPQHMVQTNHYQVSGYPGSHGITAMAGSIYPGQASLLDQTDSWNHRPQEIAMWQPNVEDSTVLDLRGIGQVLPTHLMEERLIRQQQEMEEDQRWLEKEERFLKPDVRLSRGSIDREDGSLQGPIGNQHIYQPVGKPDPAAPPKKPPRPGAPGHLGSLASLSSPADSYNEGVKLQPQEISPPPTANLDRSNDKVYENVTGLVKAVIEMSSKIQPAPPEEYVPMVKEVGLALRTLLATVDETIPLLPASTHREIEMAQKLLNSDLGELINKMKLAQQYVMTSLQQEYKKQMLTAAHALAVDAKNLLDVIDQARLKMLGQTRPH

SMILES	composite z-score [1]	composite z-score [2]	composite z-score [3]	composite z-score [4]	composite z-score [5]	composite z-score [6]	z-score [7]	composite z-score (Lefty1)	composite z-score [8]	z-score [9]	composite z-score [10]	z-score [11]	z-score [12]	z-score [13]	z-score [14]	composite z-score [15]	composite z-score [16]	composite z-score (Torsin-1A (Homo sapiens) [17])	composite z-score (Torsin-1A (Homo sapiens) [18])	composite z-score [19]
COc1ccc([Si](C)(C)[C@@H]2[C@@H](CC(=O)N3CCC[C@H]3CO)O[C@]3(C(=O)N(C)c4c(Br)cc(C)cc43)[C@H]2C)cc1	0.437	1.15	0.393	0.935	1.17	0.987	0.66	1.19	0.0832	-0.297 (inactive)	0.29	-2.39 (inactive)	0.74 (inactive)	6.67 (inactive)	0.157 (inactive)	0.367	-0.103	0.178	0.67	1.43
C[C@H]1NC(=O)[C@H](Cc2ccccc2)NC(=O)[C@@]23C(=O)N[C@@H](Cc4ccccc4)C2[C@H](C)[C@@]2(C)O[C@H]2C3/C=C/C/C=C\CNC1=O (stereo not given in full)	-0.708	-1.27	-0.261	-1.75	0.275	0.0643	0.593	-0.94	-0.585	-0.923 (inactive)	-0.182	-0.679 (inactive)	0.615 (inactive)	2.67 (inactive)	-0.522 (inactive)	-0.496	-0.179	-0.477	-0.402	0.249
CC(=O)NCCCC[C@@H]1NC(=O)[C@H]2C[C@@H](C(=O)NCCCCCC[N+](C)(C)C)[C@@H](c3cccc(OCCO)c3)N2C1=O	0.627	0.614	0.207	0.77	1.4	1.9	-1.12	1.39	0.656	0.692 (inactive)	0.408	-2.49 (inactive)	-1.01 (inactive)	-0.801 (inactive)	-0.812 (inactive)	0.927	-0.149	1.07	0.59	2.26
C=CCOC(=O)[C@H]1[C@@H]2C(=O)O[C@@H](c3ccccc3)[C@@H](c3ccccc3)N2[C@@H](c2ccc(OCCOC(=O)[C@@H]3C[C@@H]4C(=O)N5CCC[C@H]5C(=O)N4[C@@H]3c3ccc(O)cc3)cc2)[C@]12C(=O)Nc1ccccc12	1.16	1.18	0.109	0.655	1.39	1.35	-1.19	1.04	0.77	-0.354 (inactive)	1.06	-0.496 (inactive)	-0.506 (inactive)	0.0124 (inactive)	-0.72 (inactive)	-0.244	-0.0963	0.529	0.853	1.23
CC(C)NC(=O)[C@@]1(Cc2ccccc2I)c2ccccc2C(=O)N(Cc2ccccc2)[C@H]1c1ccc(CO)cc1	3.2	1.19	1.05	0.387	1.29	1.07	0.188	1.19	0.131	0.277 (inactive)	0.107	-2.05 (inactive)	-0.549 (inactive)	-0.231 (inactive)	0.0359 (inactive)	0.0632	0.817	0.484	-0.181	1.39
COC(=O)c1ccc(OC)c(/C=C\CC(OC(C)=O)c2ccccc2)c1 (stereo not given)	0.838	0.255	-0.0638	0.775	0.946	0.933	-0.363	0.741	1.11	-0.454 (inactive)	-0.136	-1.38 (inactive)	0.623 (inactive)	0.479 (inactive)	-0.0792 (inactive)	3.16	-0.179	-0.0525	-0.165	0.539
O=C1OCCC=C[C@H]2OC34C=CCN(Cc5ccccc5)C(=O)[C@H]3N(CCCCCCO)C(=O)[C@@H]4C12 (stereo not given in full)	0.0899	-0.374	-0.574	-0.873	-0.0109	-1.02	0.544	0.798	-0.828	0.467 (inactive)	-0.751	0.404 (inactive)	-0.616 (inactive)	-0.761 (inactive)	-0.395 (inactive)	-0.887	-0.441	-1.92	-1.4	0.628
COc1ccc(C(O)C2C=CC3C(=O)N(c4ccccc4)C(=O)C3N2Nc2ccc([N+](=O)[O-])cc2)cc1OCc1ccccc1 (stereo not given)	1.71	1.2	0.315	0.995	0.508	0.156	0.41	-0.29	1.45	1.42 (inactive)	1.43	-0.317 (inactive)	0.208 (inactive)	-0.387 (inactive)	-0.588 (inactive)	0.935	1.16	-0.153	0.159	-0.381
C=CCN1C(=O)[C@]2(O[C@H](CCO)[C@@H]([Si](C)(C)c3ccc(OC)cc3)[C@@H]2C)c2cc(NC(=O)[C@H](C)O)ccc21	1.58	1.22	0.937	0.762	0.222	0.313	0.388	0.673	0.394	-0.181 (inactive)	0.276	-6.12 (inactive)	1.01 (inactive)	6.89 (inactive)	-0.144 (inactive)	0.553	0.339	0.725	0.499	1.34
Cc1ccc(S[C@]2(C(=O)NC3CC3)CC(=O)N(C3CCCCC3)[C@@H]2c2ccc(CO)cc2I)cc1	0.104	1.21	0.176	0.304	1.26	0.341	1.69	0.87	0.368	1.06 (inactive)	0.136	-3.4 (inactive)	-0.128 (inactive)	0.362 (inactive)	0.681 (inactive)	0.936	-0.0375	0.254	0.582	1.77
